From PubChem BioAssay (NCI) come the findings set out here.

Structures are written as SMILES. Compounds without any hit were thinned out: in the full panel of roughly 83,000, 20% have a hit.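 Results are percent growth after 48 hours of single-concentration exposure. 100 means growth as in untreated cells, lower positive values show inhibition; negative values down to -100 show cell death.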 A number with no mark means an inactive call. Activity calls are given as the source filed them. The calls were made as follows: active = growth percent below 10; inactive = the rest.

Some test systems named below: HCT-15 colon; HT29 colon; SNB-75 CNS; SNB-19 CNS; U251 CNS; PC-3 prostate; SK-MEL-5 melanoma; UACC-62 melanoma; LOX IMVI melanoma; SK-MEL-28 melanoma.
Common to all, as to assay: NCI-60 one-dose screen, 48 h (100 = growth as untreated, 0 = no growth, -100 = all killed)
Holding throughout (settings): 10 µM unless noted

Regarding `O=Cc1ccc(O)c2ncccc12`, the growth in the experiment on HCT-15 colon is 22.9%; with HT29 colon, 87.7%; in the experiment with SNB-75 CNS it was 73.9%; in the experiment on SNB-19 CNS, 68.1%; in the experiment on U251 CNS, 25.3%; in the experiment with PC-3 prostate, 16.6%. In addition, the growth was 44% in the experiment on SK-MEL-5 melanoma, 45.1% with UACC-62 melanoma, -68.5% (active) with LOX IMVI melanoma and 38.6% in the experiment with SK-MEL-28 melanoma.
As to `CCN(CC)Cc1cccc(C(=O)OC)c1`, the growth with HCT-15 colon is 102%; in the experiment on HT29 colon, 106%; in the experiment on SNB-75 CNS, 87.9%; in the experiment on SNB-19 CNS, 101%; in the experiment with U251 CNS, 96.3%; in the experiment with PC-3 prostate it was 78.1%. The growth in the experiment on SK-MEL-5 melanoma was 97.1%; with UACC-62 melanoma, 103%; in the experiment with LOX IMVI melanoma, 94.1%; in the experiment on SK-MEL-28 melanoma, 104%.
In the case of `NC(N)=NN=C(c1ccccc1)c1ccccc1`, the growth in the experiment on HCT-15 colon is 30.9%; in the experiment with HT29 colon, 11.7%; in the experiment with SNB-75 CNS, -7.05% (active); in the experiment with SNB-19 CNS, 47%; with U251 CNS, 32.1%; in the experiment with PC-3 prostate it was 23.8%. Also, the growth was 3.67% (active) in the experiment with SK-MEL-5 melanoma, 54.8% in the experiment on UACC-62 melanoma, 30.8% in the experiment on LOX IMVI melanoma and 43.1% in the experiment with SK-MEL-28 melanoma.
Take `O=C(NCCCNc1cc(-c2cn(-c3ccccc3)nc2-c2cccc(O)c2)ccn1)c1cccc(O)c1`: the growth was 79.5% in the experiment with HCT-15 colon; 87% in the experiment with HT29 colon; 59.8% in the experiment on SNB-75 CNS; 79.7% with SNB-19 CNS; 42.3% in the experiment on U251 CNS; 39.4% in the experiment with PC-3 prostate. Besides, the growth was 43.7% in the experiment on SK-MEL-5 melanoma, 42% with UACC-62 melanoma, 54.1% in the experiment on LOX IMVI melanoma and 77.6% in the experiment on SK-MEL-28 melanoma.
For `O=C1OC(c2nc3ccccc3s2)=C/C1=C\c1ccc(O)cc1`, the growth was 111% in the experiment on HCT-15 colon; 99.5% in the experiment with HT29 colon; 92.7% with SNB-75 CNS; 97.2% with SNB-19 CNS; 107% in the experiment on U251 CNS; 88.8% in the experiment on PC-3 prostate. Also, the growth is 104% in the experiment on SK-MEL-5 melanoma, 89.1% in the experiment with UACC-62 melanoma, 94.3% in the experiment on LOX IMVI melanoma and 107% with SK-MEL-28 melanoma.
`CN(c1ccccc1)c1ccc2c(c1)OCCC21CC1Nc1cnccc1C(=O)O` (stereo not given): the growth in the experiment with HCT-15 colon is 27.1%; in the experiment with HT29 colon it was 75.8%; in the experiment on SNB-75 CNS it was 67.3%; with SNB-19 CNS, 66.6%; in the experiment with U251 CNS, 43.9%; in the experiment with PC-3 prostate it was 52.4%. Also, the growth is 48.7% in the experiment with SK-MEL-5 melanoma, 62% in the experiment on UACC-62 melanoma, 34.3% in the experiment on LOX IMVI melanoma and 69.1% in the experiment on SK-MEL-28 melanoma.
Turning to `COc1cc(/C=C/C(=O)c2cccc(-n3cc(-c4ccccc4)[nH]c3=O)c2)ccc1O`, the growth with HCT-15 colon was 22.2%; in the experiment with HT29 colon, 44.5%; with SNB-75 CNS, 46.8%; with SNB-19 CNS, 90.5%; in the experiment on U251 CNS, 16.6%; with PC-3 prostate, 61.3%. The growth in the experiment with SK-MEL-5 melanoma is 68.5%; in the experiment with UACC-62 melanoma it was 69.8%; in the experiment on LOX IMVI melanoma, 18.7%; with SK-MEL-28 melanoma, 70.2%.
As for `CCN1CCN(c2nc(C)cc(NCc3cc(Nc4ccnc5cc(Cl)ccc45)ccc3F)n2)CC1`, the growth was -24.2% (active) in the experiment on HCT-15 colon; -12.6% (active) with HT29 colon; -34.7% (active) with SNB-75 CNS; 34.7% with SNB-19 CNS; -27.2% (active) in the experiment on U251 CNS; 19.5% with PC-3 prostate. In addition, the growth in the experiment with SK-MEL-5 melanoma is -96.4% (active); in the experiment on UACC-62 melanoma it was -49.8% (active); with LOX IMVI melanoma it was -81.5% (active); with SK-MEL-28 melanoma it was -80.3% (active).
With `Cn1c(=O)c2c(nc(Cl)n2CCl)n(C)c1=O`, the growth in the experiment on HCT-15 colon is 13.6%; in the experiment with HT29 colon, 80.9%; in the experiment on SNB-75 CNS it was 94%; in the experiment on SNB-19 CNS, 100%; with U251 CNS, 96%; with PC-3 prostate, 98.5%. For the same compound, the growth was 88.1% in the experiment with SK-MEL-5 melanoma, 94.7% with UACC-62 melanoma, -0.952% (active) in the experiment on LOX IMVI melanoma and 55% with SK-MEL-28 melanoma.
Turning to `Cc1ccccc1NC(=O)N/C(N)=N/c1nc(-c2cccc([N+](=O)[O-])c2)cs1`, the growth was 24.8% in the experiment with HCT-15 colon; 17.1% in the experiment with HT29 colon; -9.74% (active) in the experiment with SNB-75 CNS; 44.1% in the experiment on SNB-19 CNS; 40.4% in the experiment on U251 CNS; 58% with PC-3 prostate. The growth with SK-MEL-5 melanoma was 49.3%; in the experiment with UACC-62 melanoma it was 34.1%; with LOX IMVI melanoma, -10.5% (active); in the experiment with SK-MEL-28 melanoma, 54.1%.
On to `NNC(=O)c1nc(N)n(-c2ccc(S(N)(=O)=O)cc2)n1`, for which the growth was 107% in the experiment on HCT-15 colon; 99.9% in the experiment on HT29 colon; 92.5% with SNB-75 CNS; 96.4% in the experiment on SNB-19 CNS; 88.8% in the experiment on U251 CNS; 89.7% in the experiment with PC-3 prostate. Also, the growth with SK-MEL-5 melanoma was 96.9%; in the experiment on UACC-62 melanoma, 99.2%; in the experiment with LOX IMVI melanoma it was 93.3%; in the experiment on SK-MEL-28 melanoma, 108%.
Take `O=C(/C=C/c1ccc(Cl)nc1)c1ccc(Cl)cc1Cl`: the growth with HCT-15 colon was 69.2%; in the experiment with HT29 colon it was 75.8%; in the experiment with SNB-75 CNS, 108%; in the experiment with SNB-19 CNS, 88.3%; with U251 CNS, 64%; in the experiment on PC-3 prostate, 101%. Also, the growth with SK-MEL-5 melanoma is 99.5%; in the experiment with UACC-62 melanoma, 97.2%; in the experiment on LOX IMVI melanoma it was 6.52% (active); in the experiment on SK-MEL-28 melanoma, 101%.
Turning to `COc1ccc(C2c3ccc4ccccc4c3Oc3nc(C)[nH]c(=O)c32)cc1` (stereo not given), the growth with HCT-15 colon is 99.6%; in the experiment with HT29 colon it was 142%; with SNB-75 CNS, 76.8%; in the experiment on SNB-19 CNS, 94.7%; in the experiment with U251 CNS it was 103%; in the experiment on PC-3 prostate, 96%. The growth in the experiment on SK-MEL-5 melanoma is 101%; in the experiment with UACC-62 melanoma, 94.5%; in the experiment with LOX IMVI melanoma, 88.8%; in the experiment on SK-MEL-28 melanoma it was 98.7%.
